Data on 17 compounds can be found in PubChem BioAssay.

Active and inactive are the calls of the source. Unless noted, how the calls were made is not given here.

Assay [1] has as its system XIP peptide (Xip251-270) binding. As to the kind of experiment: small-molecule binders of XIP peptide, primary screen, biochemical, small-molecule microarray, fluorescence 635/667 nm, 0.1 µg/mL protein (AID 1182). The conditions noted are these: fluorescent protein binding, 635 nm, higher = more signal, called active from +8 up or from −8 down.
Another assay relates to XIP peptide (Xip251-270). In words: small-molecule binders of XIP peptide, primary screen, biochemical, small-molecule microarray, fluorescence 635/667 nm, 0.5 µg/mL protein (AID 1183). The note with it: small-molecule microarray binding, fluorescence 635 nm; higher = more signal.
A short description of assay [2]: Plasmodium falciparum growth inhibition, primary screen, strain 3D7, DAPI fluorescence, 100 nL (AID 1184).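 Further: parasites grown inside human red blood cells in medium with human serum.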 The conditions noted are these: P. falciparum 3D7 growth, 3 d, higher = more signal.
For assay [3], the target named is Homeobox protein Hox-A13 (Mus musculus) (UniProt Q62424). As to the kind of experiment: inhibitors of HoxA13-DNA binding, primary screen, biochemical, fluorescence polarization, labeled oligonucleotide (AID 1185). The conditions noted are these: 15 min, higher = more signal, called active from +8 up or from −8 down. On the technique in general: Polarisation of emitted light reports the rotation of a fluorescent probe.
Chain of Homeobox protein Hox-A13 (Mus musculus) (Q62424 whole entry, looked up): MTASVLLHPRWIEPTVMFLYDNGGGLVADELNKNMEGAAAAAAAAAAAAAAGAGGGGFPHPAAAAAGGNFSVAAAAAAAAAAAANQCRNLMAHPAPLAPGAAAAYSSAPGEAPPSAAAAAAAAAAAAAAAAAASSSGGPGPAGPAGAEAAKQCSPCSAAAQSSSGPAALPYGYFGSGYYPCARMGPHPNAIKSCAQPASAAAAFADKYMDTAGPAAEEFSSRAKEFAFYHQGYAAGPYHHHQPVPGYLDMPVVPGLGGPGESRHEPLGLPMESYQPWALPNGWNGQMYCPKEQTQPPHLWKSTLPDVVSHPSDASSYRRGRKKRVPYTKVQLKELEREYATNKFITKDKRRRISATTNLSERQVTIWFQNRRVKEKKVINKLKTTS

Assay [4] can be described thus: inhibitors of hydroxyurea-induced Chk1 phosphorylation, primary screen, imaging, HeLa, phospho-Chk1 antibody, percent positive cells (AID 1186). The conditions noted are these: hydroxyurea-induced phospho-Chk1 immunofluorescence imaging, higher = more signal.
A short description of assay [5]: inhibitors of hydroxyurea-induced Chk1 phosphorylation, primary screen, imaging, HeLa, phospho-Chk1 nuclear intensity (AID 1187). The note with it: hydroxyurea-induced phospho-Chk1 immunofluorescence imaging, higher = more signal.

Take `COC(=O)[C@@]1(Cc2ccccc2)[C@H]2c3cc(C(=O)N4CCCC4)n(Cc4ccc(OC)c(OC)c4)c3C[C@H]2CN1C(=O)c1ccccc1`: the values for the composite z-score (in assay [1]; in the assay with XIP peptide (Xip251-270)) were 0.633 (inactive) and 0.0643, respectively. Moreover, the z-score is -1.32 in assay [2], -4.87 (inactive) in assay [3], 0.243 (inactive) in assay [4] and 0.282 (inactive) in assay [5].
In the case of `COc1ccc(C(=O)Nc2cccc(CN3C(=O)[C@@]4(O[C@@H](CC(=O)N5CCC[C@H]5CO)[C@H]([Si](C)(C)c5ccc(OC)cc5)[C@H]4C)c4ccccc43)c2)cc1`, the composite z-score was 0.802 (inactive) in assay [1] and 0.639 in the assay on XIP peptide (Xip251-270). The z-score is -2.16 in assay [2], -2.8 (inactive) in assay [3], -0.142 (inactive) in assay [4] and 0.071 (inactive) in assay [5].
Turning to `CCCCC(O)C1C=CC2C(=O)N(c3ccccc3)C(=O)C2N1Nc1ccc(C#N)cc1` (configuration not stated), the values for the composite z-score (in assay [1]; in the assay with XIP peptide (Xip251-270)) were 1 (inactive) and 0.109, respectively. Also, the z-score is 0.832 in assay [2], -3.62 (inactive) in assay [3], 0.194 (inactive) in assay [4] and 0.404 (inactive) in assay [5].
Consider `COCC(=C=CC[C@H](O)c1ccccc1OCCO)C[C@H](O)COCc1ccccc1`, for which the values for the composite z-score (in assay [1]; in the assay on XIP peptide (Xip251-270)) were 0.195 (inactive) and 0.148, respectively. Also, the z-score is -1.77 in assay [2], -4.37 (inactive) in assay [3], 0.141 (inactive) in assay [4] and 0.058 (inactive) in assay [5].
Consider `C[N+](C)(C)CCCC[C@@H]1NC(=O)[C@@H]2C[C@H](C(=O)NCc3ccc(F)cc3)[C@H](c3ccc(O)cc3)N2C1=O`, for which the composite z-score in assay [1] was 0.744 (inactive); with XIP peptide (Xip251-270), 0.0664. Further, the z-score was 0.269 in assay [2], -0.882 (inactive) in assay [3], 0.0551 (inactive) in assay [4] and 0.0892 (inactive) in assay [5].
For the compound `CCCCN1CC=CC23O[C@@H]4/C=C\CCCOC(=O)C4[C@H]2C(=O)N(C(CO)C(C)C)[C@@H]3C1=O` (some centres not stated), the composite z-score in assay [1] was 1.4 (inactive); with XIP peptide (Xip251-270), -0.492. Also, the z-score was 1.18 in assay [2], -5.81 (inactive) in assay [3], 0.458 (inactive) in assay [4] and 0.188 (inactive) in assay [5].
As for `O=C(NCC(O)CO)C1N=C(c2ccc(OCCCO)cc2)N(c2ccccc2)O1` (configuration not stated), the composite z-score was 0.654 (inactive) in assay [1] and 0.801 in the assay on XIP peptide (Xip251-270). Also, the z-score is -0.284 in assay [2], -2.55 (inactive) in assay [3], -0.195 (inactive) in assay [4] and -0.257 (inactive) in assay [5].
Take `CN(C)CCCNC(=O)[C@@]1(C)c2ccccc2C(=O)N(Cc2ccc(OC(F)(F)F)cc2)[C@H]1c1ccc(CO)cc1`: the composite z-score in assay [1] was 0.784 (inactive); with XIP peptide (Xip251-270), 0.778. The z-score in assay [2] was -1.94; in assay [3] it was -1.98 (inactive); in assay [4], 0.395 (inactive); in assay [5], 0.0436 (inactive).
Take `CCN(CC)c1ccc(N2CC=CC34O[C@@H]5C=CCCOC(=O)C5[C@H]3C(=O)N(C(C)CO)[C@@H]4C2=O)cc1` (some centres not stated): the composite z-score in assay [1] is 0.587 (inactive); with XIP peptide (Xip251-270) it was 0.77. Also, the z-score in assay [2] was 0.479; in assay [3] it was -6.31 (inactive); in assay [4] it was 1.74 (inactive); in assay [5], 0.865 (inactive).
Regarding `O=C(NCCN1CCOCC1)[C@@H]1c2ccccc2C(=O)N(Cc2ccc(OC(F)(F)F)cc2)[C@H]1c1ccc(CO)cc1`, the composite z-score was 0.441 (inactive) in assay [1] and -0.103 with XIP peptide (Xip251-270). Also, the z-score in assay [2] was -1.05; in assay [3], -4.13 (inactive); in assay [4], 0.0777 (inactive); in assay [5], -0.117 (inactive).
For `COC(=O)[C@@]1(Cc2ccccc2)N=C(c2ccc(OCCCO)cc2)O[C@H]1c1ccccc1CN=[N+]=[N-]`, the composite z-score is -0.139 (inactive) in assay [1] and 0.85 in the assay on XIP peptide (Xip251-270). For the same compound, the z-score was -2.42 in assay [2], -1.25 (inactive) in assay [3], -0.727 (inactive) in assay [4] and -0.906 (inactive) in assay [5].
As for `CC(C)(C)OC(=O)CC[C@@]1(C(=O)NCCN2CCOCC2)N=C(c2ccc(OCCCO)cc2)O[C@@H]1c1ccccc1CN=[N+]=[N-]`, the composite z-score is 0.158 (inactive) in assay [1] and 0.729 with XIP peptide (Xip251-270). The z-score in assay [2] is -0.41; in assay [3], -4.93 (inactive); in assay [4], -0.0412 (inactive); in assay [5] it was -0.301 (inactive).
As for `Cc1ccc(S[C@]2(C(=O)NCC(F)(F)F)CC(=O)N(Cc3ccccc3C(F)(F)F)[C@@H]2c2ccc(CO)cc2)cc1`, the composite z-score in assay [1] was 0.859 (inactive); in the assay with XIP peptide (Xip251-270) it was 0.843. Besides, the z-score in assay [2] was 0.186; in assay [3], -1.74 (inactive); in assay [4] it was 0.145 (inactive); in assay [5] it was 0.518 (inactive).
For the compound `NC(=O)N1C(=O)C2C(C1=O)C1C=C(CCCO)C2C(C2CC2)N1Cc1sc2ccccc2c1Cl` (configuration not stated), the composite z-score in assay [1] was 0.632 (inactive); with XIP peptide (Xip251-270), 0.692. The z-score in assay [2] is -0.672; in assay [3] it was -4.04 (inactive); in assay [4], -0.273 (inactive); in assay [5], -0.171 (inactive).
Turning to `COc1cc(CO)cc(I)c1O[C@H]1C=C(C(=O)NCCO)C[C@@H](NC2CCCCCC2)[C@@H]1O`, the composite z-score is 0.509 (inactive) in assay [1] and 0.649 in the assay with XIP peptide (Xip251-270). Further, the z-score in assay [2] is -3.18; in assay [3], -7.19 (inactive); in assay [4], -0.75 (inactive); in assay [5], -1.01 (inactive).
As for `CC(C)N1C(=O)c2ccccc2[C@@H](C(=O)NCC(F)(F)F)[C@@H]1c1ccc(CO)cc1`, the composite z-score was -0.258 (inactive) in assay [1] and -0.245 in the assay on XIP peptide (Xip251-270). For the same compound, the z-score in assay [2] is 0.872; in assay [3] it was -1.73 (inactive); in assay [4] it was 0.0626 (inactive); in assay [5], 0.11 (inactive).
Consider `OCCCC1=CC(c2ccc(CN3CCCC3)cc2)N(Cc2cccc(OC(F)(F)F)c2)CC1` (configuration not stated), for which the composite z-score in assay [1] is -0.113 (inactive); with XIP peptide (Xip251-270) it was -0.504. Moreover, the z-score in assay [2] is -2.86; in assay [3], -3.15 (inactive); in assay [4] it was 0.86 (inactive); in assay [5], 1.51 (inactive).
